These results are taken from PubChem BioAssay (EPA / NIEHS).

As a reminder, the AC50 is the concentration at which the activity in the assay is half-maximal.

Records with an inconclusive call do not appear. Calls of active or inactive are those of the source. Rule for the calls, unless noted: active = hit-call score of the fitted dose curve at least 0.9, where 1 is the maximum; inactive = score below 0.9.

Assay [1] is described as follows: TOX21_p53_BLA_p2_viability: Viability Assessment in the Tox21 HCT-116 p53 Agonism Beta-lactamase Assay, Phase 2 (AID 2283591; active = hit-call score of the fitted dose curve at least 0.9, where 1 is the maximum;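 note: compound exposure lasted 16 h at 37 °C; actives lower the ATP signal meaning cytotoxicity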). The procedure, abridged: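 Cytotoxicity readout: CellTiter-Glo ATP luminescence, 30 min at room temperature, after the beta-lactamase read. Cells were HCT116 exposed 16 h at 37C to compounds pin-transferred at 217-fold dilution from DMSO stocks.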

Assay [2] is described as follows: TOX21_p53_BLA_p3_viability: Viability Assessment in the Tox21 HCT-116 p53 Agonism Beta-lactamase Assay, Phase 3 (AID 2283593; active = hit-call score of the fitted dose curve at least 0.9, where 1 is the maximum;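 note: cells exposed to compound for 16 h before reading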). The method in brief: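 Cellular ATP was quantified by CellTiter-Glo luminescence, read after 30 min at room temperature. Beforehand, HCT116 cells (4000/well) received compound 5 h post-seeding, 217-fold diluted from DMSO, then incubated 16 h at 37C.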

Assay [3] concerns the target Cellular tumor antigen p53 (Homo sapiens) (UniProt P04637). Briefly: TOX21_p53_BLA_p3_ratio: Tox21 HCT-116 p53 Agonism Beta-lactamase Assay, Ratio, Phase 3 (AID 2283596; active = hit-call score of the fitted dose curve at least 0.9, where 1 is the maximum). The method in brief:
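Cells were seeded at 4000/well, rested 5 h at 37C, then dosed with DMSO compound solutions (217-fold dilution) for 16 h. CCF4-AM substrate was loaded for 2 h at room temperature, and the 460/530 nm emission ratio was fitted for gain of signal versus DMSO.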

A short description of assay [4]: TOX21_p53_BLA_p4_viability: Viability Assessment in the Tox21 HCT-116 p53 Agonism Beta-lactamase Assay, Phase 4 (AID 2283597; active = hit-call score of the fitted dose curve at least 0.9, where 1 is the maximum;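 note: hits lower the luminescence signal meaning cytotoxicity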). The procedure, abridged: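 Viability is taken as cellular ATP: after 16 h compound exposure of HCT116 cells and a 2 h room-temperature CCF4-AM substrate step, CellTiter-Glo reagent is added and luminescence is measured 30 min later.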
In assay [5] the target is Cellular tumor antigen p53 (Homo sapiens) (UniProt P04637). Briefly: TOX21_p53_BLA_p5_ratio: Tox21 HCT-116 p53 Agonism Beta-lactamase Assay, Ratio, Phase 5 (AID 2283599; active = hit-call score of the fitted dose curve at least 0.9, where 1 is the maximum). The procedure, abridged:
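Beta-lactamase reporter ratio (blue 460 nm over green 530 nm, 405 nm excitation) after 2 h CCF4-AM loading, in HCT-116 cells exposed 16 h at 37 C to compounds pinned at 217-fold dilution. Increases relative to DMSO baseline scored.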

The nature of assay [6]: TOX21_p53_BLA_p5_viability: Viability Assessment in the Tox21 HCT-116 p53 Agonism Beta-lactamase Assay, Phase 5 (AID 2283600; active = hit-call score of the fitted dose curve at least 0.9, where 1 is the maximum). The procedure, abridged:
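Viability is taken from cellular ATP content, measured by luciferase luminescence in the same wells after the beta-lactamase ratio read. Cells are seeded at 4000 per well and exposed to DMSO-dissolved compounds, diluted 217-fold, for 16 h.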

Assay [7] deals with Cellular tumor antigen p53 (Homo sapiens) (UniProt P04637). The experiment in a line: TOX21_p53_BLA_p4_ratio: Tox21 HCT-116 p53 Agonism Beta-lactamase Assay, Ratio, Phase 4 (AID 2283601; active = hit-call score of the fitted dose curve at least 0.9, where 1 is the maximum). The method in brief: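 Signal is the blue/green (460nm/530nm) ratio of cleaved versus uncleaved CCF4-AM substrate, read after 2 h substrate loading. Cells were HCT116 carrying the p53-responsive beta-lactamase reporter, dosed 16 h at 37C, 5% CO2; CellTiter-Glo measured in parallel.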
Sequence of Cellular tumor antigen p53 (Homo sapiens) (P04637 whole entry, looked up): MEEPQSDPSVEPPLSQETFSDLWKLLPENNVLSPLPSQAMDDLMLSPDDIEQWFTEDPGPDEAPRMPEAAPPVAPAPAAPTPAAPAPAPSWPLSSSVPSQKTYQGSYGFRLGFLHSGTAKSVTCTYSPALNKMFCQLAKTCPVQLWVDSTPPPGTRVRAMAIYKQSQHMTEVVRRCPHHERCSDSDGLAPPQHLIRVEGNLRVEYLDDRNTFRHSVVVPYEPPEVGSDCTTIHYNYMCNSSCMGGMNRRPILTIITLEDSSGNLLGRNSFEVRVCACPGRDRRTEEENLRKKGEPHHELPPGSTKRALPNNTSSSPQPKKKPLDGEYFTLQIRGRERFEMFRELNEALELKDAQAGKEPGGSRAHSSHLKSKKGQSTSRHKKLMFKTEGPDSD

The nature of assay [8]: CCTE_Shafer_MEA_dev_firing_rate_mean: CCTE's Neural Network Formation Assay for Mean Firing Rate, Shafer Lab (AID 2284031). The procedure, abridged:
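Read-out: spike count/recording length, averaged over active electrodes, then AUC across days 5, 7, 9, 12. Rat cortical cultures on MEA; continuous 12-day exposure, media and treatment renewed DIV 5, 9; DMSO baseline.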

Assay [9] is described as follows: CCTE_Shafer_MEA_dev_per_burst_spike_percent: CCTE's Neural Network Formation Assay for Percent of Spikes in a Burst, Shafer Lab (AID 2284032).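 Note: fitted as a decrease in burst spike percentage below DMSO baseline.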 The procedure, abridged:
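Value is trapezoidal AUC over recordings on days 5, 7, 9 and 12 of the well-mean fraction of spikes falling in single-electrode bursts; rat cortical cultures exposed continuously from plating, treatment renewed DIV 5 and 9, fitted downward against DMSO.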

A short description of assay [10]: CCTE_Shafer_MEA_dev_active_electrodes_number: CCTE's Neural Network Formation Assay for Number of Active Electrodes, Shafer Lab (AID 2284040; active = hit-call score of the fitted dose curve at least 0.9, where 1 is the maximum;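 note: potency for loss of active electrodes versus DMSO so lower counts are hits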). The procedure, abridged: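 Developing rat cortical networks on MEAs, exposed DIV 0–12. Value is the AUC of active-electrode counts (≥5 spikes/min) from days 5, 7, 9, 12, relative to DMSO.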
A short description of assay [11]: CCTE_Shafer_MEA_dev_burst_rate: CCTE's Neural Network Formation Assay for Burst Rate, Shafer Lab (AID 2284042). The procedure, abridged:
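Exposure ran continuously over 12 days of network development in rat cortical cultures, with compound refreshed during full media changes on DIV 5 and 9. Single-electrode bursts per recording time, well-mean over active electrodes, trapezoidal AUC across days 5–12, fitted downward relative to DMSO.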

A short description of assay [12]: CCTE_Shafer_MEA_dev_bursting_electrodes_number: CCTE's Neural Network Formation Assay for Number of Bursting Electrodes, Shafer Lab (AID 2284043; active = hit-call score of the fitted dose curve at least 0.9, where 1 is the maximum;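 note: potency is for loss of bursting electrodes relative to DMSO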). The procedure, abridged:
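Number of electrodes reaching ≥1 burst every 2 min was recorded at DIV 5, 7, 9 and 12 and collapsed as trapezoidal area under the curve. Cultures were rat cortical neurons on MEA plates, dosed continuously from plating with medium and treatment refreshed on DIV 5 and 9.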

Assay [13] can be described thus: CCTE_Shafer_MEA_dev_burst_duration_mean: CCTE's Neural Network Formation Assay for Mean Burst Duration, Shafer Lab (AID 2284045). The procedure, abridged:
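Mean single-electrode burst duration (first to last spike), averaged over bursting electrodes per well, then integrated as area-under-curve across recordings at days 5, 7, 9 and 12. Rat cortical cultures on MEAs, compound present from plating, refreshed at feeds.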

Assay [14] can be described thus: CCTE_Shafer_MEA_dev_interburst_interval_mean: CCTE's Neural Network Formation Assay for Mean Interburst Interval, Shafer Lab (AID 2284046).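 Note: curve fitted for decrease in interburst interval relative to DMSO.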 The procedure, abridged: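 Primary rat cortical neurons on PEI-coated 48-well MEA plates (laminin added with cells at plating) (16 electrodes/well), exposed from plating day 0 with renewal at DIV 5 and 9. Mean inter-burst interval averaged over bursting electrodes, AUC across days 5, 7, 9, 12; DMSO baseline.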

Assay [15] can be described thus: CCTE_Shafer_MEA_dev_inter_network_spike_interval_mean: CCTE's Neural Network Formation Assay for Mean Inter-network Spike Interval, Shafer Lab (AID 2284047). The procedure, abridged: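 Mean time between consecutive network-spike peaks, recorded extracellularly (adaptive spike detection) on DIV 5, 7, 9 and 12, summarized as trapezoidal AUC. Rat cortical cultures on MEAs dosed continuously days 0–12, re-dosed at feeds; loss-of-signal fit relative to DMSO.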

Assay [16] is described as follows: CCTE_Shafer_MEA_dev_network_spike_number: CCTE's Neural Network Formation Assay for Number of Network Spikes, Shafer Lab (AID 2284048).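 Note: synchronized bursts across electrodes counted on days 5 7 9 12 and integrated as AUC.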 The method in brief:
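Number of network spikes (coordinated firing across electrodes) recorded on days 5, 7, 9 and 12 and summarised as area under the curve. Rat cortical cultures on MEA, continuous compound exposure with full medium/treatment exchange at DIV 5 and 9.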

The nature of assay [17]: CCTE_Shafer_MEA_dev_network_spike_peak: CCTE's Neural Network Formation Assay for Mean Number of Electrodes in Network Spike, Shafer Lab (AID 2284049).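 Note: fitted for loss of signal meaning fewer electrodes in network spikes than DMSO.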 The method in brief: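 Rat cortical primary culture, 1.5 x 10^5 cells/well, 48-well MEA (16 electrodes/well). Dosing day 0 through DIV 12, full media/compound exchange DIV 5, 9. AxIS adaptive spike detection; AUC over days 5/7/9/12; loss-of-signal vs DMSO.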

Assay [18] in a line: CCTE_Shafer_MEA_dev_spike_duration_mean: CCTE's Neural Network Formation Assay for Mean Spike Duration, Shafer Lab (AID 2284051).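 Note: mean network spike duration pooled as area under curve over DIV 5 to 12 recordings; potency for a decrease in mean network spike duration versus DMSO.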 The procedure, abridged:
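Spontaneous activity was recorded on days 5, 7, 9 and 12 from rat cortical cultures grown on microelectrode arrays and dosed continuously from day 0, with media and compound renewed after the DIV 5 and 9 recordings. Network-spike duration was collapsed by area under the curve.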

Assay [19] is described as follows: CCTE_Shafer_MEA_dev_network_spike_duration_std: CCTE's Neural Network Formation Assay for Standard Deviation of Network Spike Duration, Shafer Lab (AID 2284052).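 Note: hits are decreases in network spike duration SD versus DMSO vehicle.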 The procedure, abridged:
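Network spike duration variability was collapsed across recordings on days 5, 7, 9 and 12 by trapezoidal area-under-curve and fitted downward against DMSO. Cultures were rat cortical neurons on PEI-coated MEA plates, dosed continuously from plating, refed with compound DIV 5/9.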

The nature of assay [20]: CCTE_Shafer_MEA_dev_per_network_spike_spike_number_mean: CCTE's Neural Network Formation Assay for Mean Number of Spikes in a Network Spike, Shafer Lab (AID 2284053). The procedure, abridged: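 Mean spike count within each network spike, taken in a 0.05 s window at its peak, was recorded on days 5, 7, 9 and 12 and integrated as trapezoidal area under the curve. Rat cortical cultures on MEA plates received continuous compound from day 0, refreshed at medium changes on DIV 5 and 9.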

Assay [21] can be described thus: CCTE_Shafer_MEA_dev_per_network_spike_spike_percent: CCTE's Neural Network Formation Assay for Percent of Spikes in a Network Spike, Shafer Lab (AID 2284054). The procedure, abridged: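 Metric: fraction of spikes falling in a 0.05 s window at network-spike peaks. Recordings were made on days 5, 7, 9 and 12 and collapsed by trapezoidal AUC. Cultures were rat cortical neurons on MEA plates, dosed continuously from plating, re-dosed at media changes.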

Take `Brc1ccc(Oc2cc(Br)c(Br)cc2Br)c(Br)c1`: the result in [1], in assay [2], in [3], in assay [4], in assay [5] and in assay [6] was inactive. In addition, the outcome in assay [7], in [8], in [11], in assay [13], in [14] and in assay [15] was inactive. Besides, the call in [16] and in [19] was inactive. Also, the AC50 in assay [9] is 13.2 µM (active); in assay [10], 14.1 µM (active); in assay [12], 13.6 µM (active); in assay [17], 10 µM (active); in assay [18], 10 µM (active); in [20] it was 10 µM (active). In addition, in assay [21], the AC50 was 13.5 µM (active).
